Where a name gives a salt, the structure may show the parent alone.
What was measured:
Assay in all cases: phenotypically active (imaging signature differs from DMSO and reproducible) at any of 0.3-9 uM (binary (1 = active, 0 = inactive)); higher = active
Conditions in all cases: treatment time: 24 h
[1] = test system: A549-ACTB-RAB5A
Method in brief: (§1)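 Four wells per concentration (0.3, 1, 3 or 9 µM) were treated for 24 h in each of fifteen gene-edited reporter lines from A549, HepG2 and WPMY1 cells, then imaged live. After normalising live-cell features to solvent control wells, deviation was defined as ≥3 of 4 wells lying past the 95th percentile of control Euclidean distances. Reproducibility was defined as a median replicate Pearson correlation above the 95th percentile of non-replicates. Both had to hold for phenotypic activity.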

[2] = test system: A549-CANX-COX4
Method in brief: as §1

[3] = test system: A549-GM130-SQSTM1
Method in brief: as §1

[4] = test system: A549-TP53BP1-CLTA
Method in brief: as §1

[5] = test system: A549-TUBA1B-RELA
Method in brief: as §1

[6] = test system: HepG2-ACTB-RAB5A
Method in brief: as §1

[7] = test system: HepG2-CANX-COX4
Method in brief: as §1

[8] = test system: HepG2-GM130-SQSTM1
Method in brief: as §1

[9] = test system: HepG2-TP53BP1-CLTA
Method in brief: as §1

[10] = test system: HepG2-TUBA1B-RELA
Method in brief: as §1

[11] = test system: WPMY1-ACTB-RAB5A
Method in brief: as §1

[12] = test system: WPMY1-CANX-COX4
Method in brief: as §1

[13] = test system: WPMY1-GM130-SQSTM1
Method in brief: as §1

[14] = test system: WPMY1-TP53BP1-CLTA
Method in brief: as §1

[15] = test system: WPMY1-TUBA1B-RELA
Method in brief: as §1

Measured: phenotypically active

COc1ccccc1OCC(O)CN1CCN(CC(=O)Nc2c(C)cccc2C)CC1 (stereo not given) [ranolazine]
inactive: [1] 0 | [2] 0 | [3] 0 | [4] 0 | [5] 0 | [6] 0 | [7] 0 | [8] 0 | [9] 0 | [10] 0 | [11] 0 | [12] 0 | [13] 0 | [14] 0 | [15] 0

Cn1c(=O)c2[nH]cnc2n(C)c1=O [Aminophylline]
inactive: [1] 0 | [2] 0 | [3] 0 | [4] 0 | [5] 0 | [6] 0 | [7] 0 | [8] 0 | [9] 0 | [10] 0 | [11] 0 | [12] 0 | [13] 0 | [14] 0 | [15] 0

OCCn1cc(-c2cnc3nnn(Cc4ccc5ncccc5c4)c3n2)cn1
inactive: [1] 0 | [2] 0 | [3] 0 | [4] 0 | [5] 0 | [6] 0 | [7] 0 | [8] 0 | [9] 0 | [10] 0 | [11] 0 | [12] 0 | [13] 0 | [14] 0 | [15] 0

O=C1CCc2cc(OCCCCc3nnnn3C3CCCCC3)ccc2N1 [Cilostazol]
inactive: [1] 0 | [2] 0 | [3] 0 | [4] 0 | [5] 0 | [6] 0 | [7] 0 | [8] 0 | [9] 0 | [10] 0 | [11] 0 | [12] 0 | [13] 0 | [14] 0 | [15] 0

N=C(N)NC(=O)Cc1c(Cl)cccc1Cl [guanfacine]
inactive: [1] 0 | [2] 0 | [3] 0 | [4] 0 | [5] 0 | [6] 0 | [7] 0 | [8] 0 | [9] 0 | [10] 0 | [11] 0 | [12] 0 | [13] 0 | [14] 0 | [15] 0

Cc1cc(/N=N/c2cc(S(=O)(=O)O)c(C)cc2C)c(N)cc1O [Ischemin sodium salt]
inactive: [1] 0 | [2] 0 | [3] 0 | [4] 0 | [5] 0 | [6] 0 | [7] 0 | [8] 0 | [9] 0 | [10] 0 | [11] 0 | [12] 0 | [13] 0 | [14] 0 | [15] 0

CCC[C@H](N[C@@H](C)C(=O)N1[C@H](C(=O)O)C[C@@H]2CCCC[C@@H]21)C(=O)OCC [perindopril]
inactive: [1] 0 | [2] 0 | [3] 0 | [4] 0 | [5] 0 | [6] 0 | [7] 0 | [8] 0 | [9] 0 | [10] 0 | [11] 0 | [12] 0 | [13] 0 | [14] 0 | [15] 0

COc1cc(C#N)ccc1S(=O)(=O)Nc1ccc2c(c1)cc(C)c(=O)n2C
inactive: [1] 0 | [2] 0 | [3] 0 | [4] 0 | [5] 0 | [6] 0 | [7] 0 | [8] 0 | [9] 0 | [10] 0 | [11] 0 | [12] 0 | [13] 0 | [14] 0 | [15] 0

COc1ccc(CN(CCN(C)C)c2ccccn2)cc1 [mepyramine]
inactive: [1] 0 | [2] 0 | [3] 0 | [4] 0 | [5] 0 | [6] 0 | [7] 0 | [8] 0 | [9] 0 | [10] 0 | [11] 0 | [12] 0 | [13] 0 | [14] 0 | [15] 0

C[N+](C)(C)CCCCCC[N+](C)(C)C [Hexamethonium bromide]
inactive: [1] 0 | [2] 0 | [3] 0 | [4] 0 | [5] 0 | [6] 0 | [7] 0 | [8] 0 | [9] 0 | [10] 0 | [11] 0 | [12] 0 | [13] 0 | [14] 0 | [15] 0

O=C(Nc1cccnc1)c1cc(-c2ccnc(F)c2)ccc1OCc1ccccc1
inactive: [1] 0 | [2] 0 | [3] 0 | [4] 0 | [5] 0 | [6] 0 | [7] 0 | [8] 0 | [9] 0 | [10] 0 | [11] 0 | [12] 0 | [13] 0 | [14] 0 | [15] 0

N=C(N)NN=Cc1c(Cl)cccc1Cl [guanabenz]
inactive: [1] 0 | [2] 0 | [3] 0 | [4] 0 | [5] 0 | [6] 0 | [7] 0 | [8] 0 | [9] 0 | [10] 0 | [11] 0 | [12] 0 | [13] 0 | [14] 0 | [15] 0
